The entries come from a sample that favours hits as a whole.
ROS inducer = raises reactive oxygen species in U2OS cancer cells; ROS induction (% of piperlongumine), % at 10 µM; U2OS ROS induction, H2DCF-DA fluorescence; 2% of 46,000 active; AID 624156; in the data active = ROS induction above about 79%, passing the limit was not always enough
Hits are given with their value.

Screening C=C(C)C(=O)O[C@H]1CC(=C)C2C[C@H](O)[C@](O)(CO)C2[C@H]2OC(=O)C(=C)[C@H]12 (stereo partly specified) returned ROS inducer 186.
Screening CCOC(=O)c1ccc2nc(C(F)(F)F)nc(NCc3ccc(Cl)cc3)c2c1 returned ROS inducer inactive.
COc1ccc(-c2cnc3c(c2)C(=O)N([C@H](C)CO)C[C@H](C)[C@H](CN(C)C)O3)cc1 was read as ROS inducer inactive.
Screening COc1ccccc1/C=C1\SC(=O)N(CC(=O)N2CCOCC2)C1=O returned ROS inducer inactive.
`COc1ccc([Si](C)(C)[C@H]2[C@H](CCn3cc([C@H](O)c4ccccc4)nn3)O[C@@]3(C(=O)N(Cc4ccc(N5CCC5=O)cc4)c4ccccc43)[C@@H]2C)cc1` gave ROS inducer inactive.
`C[C@H](CO)N1C[C@H](C)[C@@H](CN(C)Cc2ccc(C(F)(F)F)cc2)Oc2ccc(NC(=O)Nc3ccc4c(c3)OCO4)cc2C1=O` gave ROS inducer inactive.
CCOC(=O)CSc1nc(N)c2c3c(sc2n1)COC(C)(C)C3 was read as ROS inducer inactive.
Cc1nn(Cc2ccc(F)cc2)c(C)c1NC(=O)C1CC(c2cccc(Br)c2)=NO1 (stereo unspecified) was read as ROS inducer inactive.
Screening C[C@@H]1CN([C@H](C)CO)C(=O)Cc2cc(NC(=O)Nc3ccccc3)ccc2O[C@@H]1CN(C)S(=O)(=O)c1cn(C)cn1 returned ROS inducer inactive.
C[C@@H]1CN([C@@H](C)CO)C(=O)c2cc(NC(=O)Nc3ccc4c(c3)OCO4)ccc2O[C@H]1CN(C)C(=O)Nc1ccccc1 was read as ROS inducer inactive.
Screening Cc1cccc(CN(C)C[C@@H]2Oc3ncc(-c4ccccc4)cc3C(=O)N([C@H](C)CO)C[C@@H]2C)c1 returned ROS inducer inactive.
For CCOC(=O)c1ccc2nc(C(F)(F)F)nc(N3CC(C)OC(C)C3)c2c1 (stereo unspecified) the results were ROS inducer 108.
`Cn1c(=O)c(Nc2ccccc2)c2c3c(cccc31)C(=O)c1ccccc1-2` gave ROS inducer inactive.
`COc1ccc(NC(=O)N(C)C[C@@H]2Oc3ccc(NC(=O)Cc4ccccc4)cc3C(=O)N([C@H](C)CO)C[C@@H]2C)cc1` gave ROS inducer inactive.
For COC(OC)C1(C)NC(=O)c2ccccc2N1 (stereo unspecified) the results were ROS inducer inactive.
`C[C@@H]1CN([C@@H](C)CO)C(=O)c2cc(NC(=O)Cc3cn(C)c4ccccc34)ccc2O[C@@H]1CN(C)Cc1ccccc1` gave ROS inducer inactive.
`Cc1cc(C)c(C#N)c(SCc2nc(COc3cccc(C(F)(F)F)c3)no2)n1` gave ROS inducer inactive.
Screening C[C@@H]1CCCCO[C@@H](CN(C)Cc2ccc(C(F)(F)F)cc2)[C@@H](C)CN([C@H](C)CO)C(=O)c2cc(NS(C)(=O)=O)ccc2O1 returned ROS inducer inactive.
Screening C[C@H](CO)N1C[C@H](C)[C@H](CN(C)CC2CCCCC2)Oc2c(NS(C)(=O)=O)cccc2C1=O returned ROS inducer inactive.
COc1ccc(NC(=O)Nc2ccc3c(c2)C(=O)N([C@H](C)CO)C[C@H](C)[C@H](CN(C)Cc2ccc(C(=O)O)cc2)OCCCC[C@@H](C)O3)cc1 was read as ROS inducer inactive.
Screening COc1cc2c(cc1OC)C(COc1cccc(C(F)(F)F)c1)N(C(=O)c1ccco1)CC2 (stereo unspecified) returned ROS inducer inactive.
For COc1cc(C2NC(=S)NC(C)=C2C(=O)Nc2ccccc2Cl)ccc1OCC#N (stereo unspecified) the results were ROS inducer 103.
Screening C[C@H](CO)N1C[C@H](C)[C@H](CN(C)S(C)(=O)=O)Oc2c(NS(=O)(=O)c3cn(C)cn3)cccc2C1=O returned ROS inducer inactive.
`C[C@@H]1CN([C@@H](C)CO)C(=O)c2cccc(NC(=O)c3ccncc3)c2O[C@@H]1CN(C)C(=O)Nc1ccc2c(c1)OCO2` gave ROS inducer inactive.
`Cc1cc(I)ccc1NC(=O)CN(c1cccc(F)c1)S(C)(=O)=O` gave ROS inducer inactive.
For C[C@H]1CN([C@@H](C)CO)C(=O)Cc2cc(NC(=O)CCC(F)(F)F)ccc2O[C@H]1CN(C)C(=O)Nc1ccc(C(F)(F)F)cc1 the results were ROS inducer inactive.
Screening O=C(CCCCC(=O)N/N=C/c1ccc(I)cc1)NO returned ROS inducer inactive.
COc1cc2c(cc1OC)CN(C(=O)[C@H]1[C@@H]3C(=O)O[C@@H](c4ccccc4)[C@@H](c4ccccc4)N3[C@@H](c3ccccc3OCCO)[C@]13C(=O)Nc1ccc(C#CCNC(N)=O)cc13)CC2 was read as ROS inducer inactive.
`CCn1c(SCc2nc3ccccc3c(=O)[nH]2)nc2ccccc2c1=O` gave ROS inducer 94.
Screening COc1ccc(CN(C)C[C@@H]2OCc3cn(nn3)CCCC(=O)N([C@H](C)CO)C[C@@H]2C)cc1 returned ROS inducer inactive.
Screening c1ccc2sc(NC3=NCN(C4CCCCCC4)CN3)nc2c1 returned ROS inducer 100.
`CN(C)c1ccc(/C=C2\C(=O)Nc3ccccc32)c2ccccc12` gave ROS inducer inactive.
For O=C1N(CCS(=O)(=O)c2ccccc2)c2ccccc2[C@@H]2OC(c3ccc(OCCCO)cc3)=N[C@]12CCS(=O)(=O)c1ccccc1 the results were ROS inducer inactive.
`COc1ccc(C(=O)NCCn2cc(SCC(=O)Nc3ccccc3)c3ccccc32)cc1` gave ROS inducer inactive.
`COc1ccc(C(=O)CSc2nn3c(SCC(=O)c4ccc(OC)cc4)nnc3s2)cc1` gave ROS inducer inactive.
C[C@H]1CN([C@@H](C)CO)C(=O)c2cccc(NS(C)(=O)=O)c2O[C@@H]1CN(C)Cc1ccc(C(=O)Nc2ccccc2N)cc1 was read as ROS inducer inactive.
Screening COC(=O)C(CC#Cc1ccc2c(c1)[C@]1(C(=O)N2)[C@H](C(=O)N2CCCCCCC2)[C@H]2C(=O)O[C@H](c3ccccc3)[C@H](c3ccccc3)N2[C@@H]1c1ccc(OCCO)cc1)C(=O)OC returned ROS inducer 104.
`COc1cc(NC(=O)c2ccc(Cn3cc(Cl)cn3)o2)c(C(C)=O)cc1OC` gave ROS inducer inactive.
For COc1ccc([Si](C)(C)[C@@H]2[C@@H](CCO)O[C@]3(C(=O)N(Cc4ccc(N5CCC5=O)cc4)c4ccccc43)[C@H]2C)cc1 the results were ROS inducer 128.
`COc1ccc([Si](C)(C)[C@@H]2[C@@H](CCO)O[C@]3(C(=O)N(Cc4ccccc4)c4ccc(N5CCOC5=O)cc43)[C@H]2C)cc1` gave ROS inducer inactive.
For CN(C)S(=O)(=O)c1ccc2c(c1)/C(=C/c1cc3c([nH]1)CCCC3)C(=O)N2 the results were ROS inducer 98.
Screening COc1ccc(CN(C)C[C@H]2OCCCC[C@@H](C)Oc3ccc(NC(=O)Nc4ccc(OC)cc4)cc3C(=O)N([C@H](C)CO)C[C@@H]2C)cc1 returned ROS inducer 122.
`C[C@@H]1CN([C@H](C)CO)C(=O)Cc2cc(NC(=O)C3CC3)ccc2O[C@H]1CN(C)C(=O)Nc1ccc2c(c1)OCO2` gave ROS inducer inactive.
`C[C@H]1CN([C@@H](C)CO)C(=O)c2cccc(NS(C)(=O)=O)c2O[C@H]1CN(C)C(=O)Nc1cccc2ccccc12` gave ROS inducer inactive.

Screening data (PubChem)
